Among all 69,000 compounds or so, about 8,600 (12%) showed an effect of 50% or more. This excerpt belongs to a sample that is enriched for strong results.
These molecules were tested on Plasmodium berghei (assay: Screen against P. berghei liver stage (PbLuc), transformed with Luciferase, at 10uM). Settings: tested at 10 uM.
Type: functional, HepG2

| SMILES | INHIBITION [%] |
| --- | --- |
| CC(C)c1nccn1C1CCCN(C(=O)CCc2cscn2)C1 (stereo not given) | 62.1 |
| Cc1c(-c2cnn(C)c2)nc(N)c(C#N)c1-c1ccc(CO)o1 | 88 |
| c1cnc(N2CCC3(COCc4cnc(-c5cccnc5)nc43)C2)nc1 (stereo not given) | 59.7 |
| CCC(NC(=O)CC1CCN(CC)CC1)c1cn2cccnc2n1 (stereo not given) | -15.3 |
| COCCn1nc(C(=O)N2CCN(C)CC2C)ccc1=O (stereo not given) | 58.7 |
| Cc1cnn(CCCNCc2csc(COc3ccccc3)n2)c1 | 30.2 |
| O=C(NC[C@]12COC[C@H]1CN(Cc1ccco1)C2)c1ccccc1 | 54.7 |
| O=C(Cc1ccc2c(c1)CCO2)N1CCCCC1Cn1cccn1 (stereo not given) | -35.5 |
| CC(=O)Nc1ccc(Oc2cc(C)nc(C3CCCNC3)c2)cc1 (stereo not given) | 14.355 |
| COc1cccc(OCCc2nnc(NC(C)=O)s2)c1 | -8.9 |
| Cc1nc(C)n(CC2CCCN(c3ncnc4[nH]ccc34)C2)n1 (stereo not given) | 5.13 |
| COc1cccc2c1OCC(CNC(=O)Cc1c(C)nc(N)nc1C)C2 (stereo not given) | -13 |
| COc1cc(N2C[C@@H]3COC[C@]3(COCc3ccccn3)C2)ncn1 | 68.4 |
| O=C(Nc1cnccn1)[C@H]1COC[C@H]2CN(c3ncc(F)cn3)C[C@H]21 | 67.4 |
| COc1ccc2c(c1)CC(NCc1cccc(CO)c1)CC2 (stereo not given) | 47.1 |
| Cc1nn(C)c2cn(C(C)C(=O)NCc3ccncc3)nc12 (stereo not given) | 32.5 |
| CCC(C)Oc1ccccc1Cn1cc2[nH]cccc-2c1=O (stereo not given) | 41.5 |
| Cc1cc(C(=O)N2CCCN(c3nccs3)CC2)c(C)n1C(C)C | -26.3 |
| O=C(NCC1(CO)CC1)NC(c1nccs1)C1CC1 (stereo not given) | -10.8 |
| COCCn1ccnc1CN1CCc2[nH]cnc2C1c1cnn(C)c1C (stereo not given) | 32.2 |
| NC(=O)C1(c2cnccn2)CCCN1Cc1cccc(Cl)c1 (stereo not given) | 15.9 |
| CCC(O)CNc1ccc(-c2nc(CC(C)C)no2)cn1 (stereo not given) | 1.79 |
| CN(c1cccnn1)C1CCN(C(=O)c2n[nH]c3c2CCC3)CC1 | -16.7 |
| Cn1nc(COc2cncnc2)c2c1CCN(Cc1ccccn1)C2 | 24.9 |
| CCS(=O)(=O)CC(=O)NC1CCc2nccn2C1 (stereo not given) | 36.3 |
| CNC(=O)c1cc(S(=O)(=O)C(C)C)cs1 | 24.1 |
| CC(CC#N)NC(=O)c1cc(Br)c2c(c1)OCCO2 (stereo not given) | 12.7 |
| Nc1ncnc2[nH]c(N3CCCCC3)nc12 | 4.12 |

| SMILES | INHIBITION [%] |
| --- | --- |
| COc1ccc(CC2CN(C(=O)c3ocnc3C)CCO2)cc1 (stereo not given) | 46.4 |
| CCOCc1cc(CNC2CCCc3c2cnn3CC)ccc1OC (stereo not given) | 33.8 |
| CC(C)Nc1nc2c(cc1C(=O)O)CCN(Cc1ccsc1)CC2 | 21.4 |
| CC(C)NC(=O)c1ccc2c(c1)C1(CCN(C(C)C)CC1)C(=O)N2 | -25.1 |
| CCC/C=C/c1ccc(CN2CCCC2)cn1 | -4.51 |
| C[C@@H]1CN(C(=O)[C@H]2CCCO2)C[C@]12CCN(c1ccsc1)C2=O | 49.7 |
| CNC(=O)CC1CC2(CCNCC2)c2cc(F)ccc21 (stereo not given) | 44.8 |
| CCc1nc(CN2CCCN(c3ncnc4ccsc34)CC2)no1 | 91.1 |
| Cc1cccc(CN2CCc3nnc(CN4CCCC4=O)n3CC2)n1 | 35.7 |
| c1ccc(-n2ccc(CNC3CCc4ncnn4C3)n2)cc1 (stereo not given) | 16.45 |
| NC(=O)C1CCCN1Cc1cccc(NC(=O)c2cccs2)c1 (stereo not given) | -8.22 |
| Cc1ccc(CN(Cc2c[nH]cn2)C2CC(C)(C)NC(C)(C)C2)o1 | 19.3 |
| CNC(=O)[C@@H]1C[C@H]2CN(C(=O)c3ccco3)C[C@H]2N1C(C)C | 16.4 |
| O=C(COc1ccc(F)cc1F)N1CCOCC(O)(CN2CCCC2)C1 (stereo not given) | 11.8 |
| COC(=O)c1cccn1C1CCN(Cc2cnc3ccccn23)CC1 | 66.8 |
| Fc1cccc(N2CCCC3(C2)CN(c2cnccn2)CCO3)c1 (stereo not given) | 23.3 |
| CCC(O)Cn1nc(-c2ccc(C(=O)O)cc2)cc1-c1cccc(F)c1 (stereo not given) | 19.75 |
| O=C(CCc1cc2n(n1)CCN(Cc1ccncc1)C2)N1CCCC1 | 33.5 |
| CCn1cc(CN2CCC(CN3CCCCC3)CC2)cc1C#N | 6.88 |
| COCC(=O)Nc1cnn(COc2ccc(F)cc2Cl)c1 | 0.348 |
| CN1CCC(N(C)C(=O)c2cnn(-c3cc(F)ccc3F)c2N)CC1 | 39.2 |
| CNc1cncc(C2CCN(C(=O)c3cnco3)CC2)n1 | 8.53 |
| CC(C)N1CCN(C(=O)c2ccc(Cn3ccccc3=O)o2)CC1 | 14.115 |
| N#Cc1ccc(CN2CCN(Cc3ccncc3Cl)CC2=O)cc1 | 25.7 |
| CN(C)C(=O)N1CCC2(CCCN(c3ncccn3)C2)C1 (stereo not given) | 11.5 |
| CN1CCOC2(CCCN(C(=O)C3CCCCC3)C2)C1 (stereo not given) | 9.97 |
| CCOc1cc(C)nc(N2CCN(C(=O)c3ccncc3)CC2)n1 | 33.8 |

Source: ChEMBL document CHEMBL4513216, “Probing the Open Global Health Chemical Diversity Library for Multistage-Active Starting Points for Next-Generation Antimalarials” (ACS Infect Dis, 2020)
